# Shh pathway inh: Sonic Hedgehog pathway inhibition; Shh-LIGHT2 Gli-luciferase reporter, 30 h; inhibition, % (no concentration beside the values); 22,000 tested, 2.1% active;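 active = mean inhibition across valid replicates above about 65%, limit read from the data; inconclusive = mean under the limit, yet half or more replicates past it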;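 also: pathway switched on by Shh-conditioned medium diluted 1 in 25 in low serum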
# BJeLR viability: compounds reducing viability of BJeLR cells; 30,000 tested, 0.64% active; BJeLR fibroblasts viability, CellTiterGlo ATP luminescence, 48 h; HRASV12, hTERT and SV40 LT/ST transformed; viability loss activity score, % (no concentration beside the values); in the data active = viability loss activity score above about 50%; inconclusive = no clear call, values can overlap the other calls; inactive = below about 35%;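 also: higher score means fewer live cells and less ATP luminescence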
# An asterisk follows results filed as active; ? = inconclusive; . = not tested or not shown; ! = not confirmed by another sample. The full list was thinned out, with hits kept by preference.
SMILES,Shh pathway inh,BJeLR viability
Cn1c(=O)n(C)c2cc(CN3C(=O)c4ccccc4C3=O)ccc21,.,0.7
CC1CC(=O)C2=C(CCC34OC23C(=O)c2cccc(O)c2C4O)C1 (stereo not given),-2.9,7.6
COc1ccc(C)cc1NS(=O)(=O)c1cccs1,.,-7.0
C[C@]12CC[C@@H]3c4ccc(O)cc4CC[C@H]3[C@@H]1CCC2=O,72.8*,7.6
C[C@H](CO)N1C[C@H](C)[C@H](CN(C)S(=O)(=O)c2ccc(Cl)cc2)Oc2c(NS(=O)(=O)c3ccc(F)cc3)cccc2C1=O,69.6*,-1.4
CC(=O)N1CCOc2cc(S(=O)(=O)N3CCCCC3)ccc21,.,6.5
CCOc1ccc(C(=O)Nc2cccc(NC(=O)c3ccccc3)c2)cc1Br,.,3.1
N#Cc1sc2sc(C#N)c(-c3ccco3)c2c1N,.,-3.1
COc1ccc2c(c1OC)C(=O)OC2Nc1nc2ccc(OC(F)(F)F)cc2s1 (stereo not given),.,0.7
Cc1ccc2c(cnn2C(=O)CCCC(=O)O)c1,.,-2.6
C[C@H](CO)N1C[C@H](C)[C@H](CN(C)Cc2ccc(Cl)c(Cl)c2)Oc2c(NS(=O)(=O)c3ccc(F)cc3)cccc2C1=O,85.5*,3.0
CC[C@]1(O)C[C@H]2CN(CCc3c([nH]c4ccccc34)[C@@](C(=O)OC)(c3cc4c(cc3OC)N(C=O)[C@H]3[C@@](O)(C(=O)OC)[C@H](OC(C)=O)[C@@]5(CC)C=CCN6CC[C@]43[C@@H]65)C2)C1,70.8*,60.6*
C#C[C@]1(O)CC[C@H]2[C@@H]3CCc4cc(OC)ccc4[C@H]3CC[C@@]21C,-36.2,6.4
C[C@H](CO)N1C[C@H](C)[C@H](CN(C)S(=O)(=O)c2ccc(Cl)cc2)Oc2c(NC(=O)C3CC3)cccc2C1=O,97.9*,-0.2
CCCCCCCCCC/C=C\CCCCCCCc1cccc(O)c1C(=O)O,103.1*,-11.5
C[C@H](CO)N1C[C@H](C)[C@H](CN(C)Cc2ccc(Cl)c(Cl)c2)Oc2c(NC(=O)C3CCCCC3)cccc2C1=O,10.1,6.9
C[C@H]1CN([C@@H](C)CO)C(=O)c2cccc(NC(=O)C3CC3)c2O[C@@H]1CN(C)S(=O)(=O)c1ccc(Cl)cc1,7.1,2.8
COc1cc([C@@H]2c3cc4c(cc3[C@H](O)[C@H]3COC(=O)[C@@H]23)OCO4)cc(OC)c1OC,75.1*,92.6*
C[C@@H]1CN([C@H](C)CO)C(=O)c2cccc(NS(=O)(=O)c3cccs3)c2O[C@H]1CN(C)C(=O)NC1CCCCC1,-2.5,-3.7
Cc1c(C(=O)N2CCCC2)oc2ccc3c(c12)C(=O)CC(C)(C)O3,.,-2.2
Cc1ccc(-n2nc(C(=O)NC(C)CCc3ccccc3)c3c4ccccc4n(C)c3c2=O)cc1 (stereo not given),.,0.7
CCC(C(=O)NCc1ccccn1)c1ccccc1 (stereo not given),.,3.4
Cc1ccc(Nc2nnc(-c3ccc(C)c(S(=O)(=O)NCC4CCCO4)c3)c3ccccc23)cc1 (stereo not given),91.0*,4.8
CCSc1nc2c(c(=O)n1-c1ccccc1)SCC2,.,-0.1
COc1cc([C@@H]2c3cc4c(cc3[C@@H](O[C@@H]3O[C@@H]5CO[C@@H](C)O[C@H]5[C@H](O)[C@H]3O)[C@H]3COC(=O)[C@H]23)OCO4)cc(OC)c1O,-11.1,15.1
SMILES,Shh pathway inh,BJeLR viability
CN1CCN(C(=O)CCN2C(=O)/C(=C/c3ccc(Cl)cc3)SC2=S)CC1,.,3.1
Fc1c(F)c(C(F)(F)F)c(F)c2c1Oc1cc(Cl)c(Cl)cc1O2,.,3.7
CSc1nnc2nc(C)cc(C)n12,.,-1.4
O=C(c1ccc2c(c1)N(Cc1ccccc1)C(=O)c1ccccc1S2(=O)=O)N1CCCCC1,.,-1.4
Nc1oc2c(CN3CCCCCC3)c(O)ccc2c(=O)c1-c1nc2ccccc2s1,.,1.9
C[C@H](CO)N1C[C@H](C)[C@H](CN(C)S(=O)(=O)c2cn(C)cn2)Oc2ccc(NC(=O)NC3CCCCC3)cc2CC1=O,77.1*,.
O=C1OC2(CCCCC2)OC(=O)C1=CNc1ccc(Cl)cc1C(F)(F)F,.,1.0
C=CCNC1=C2C[C@@H](C)C[C@H](OC)[C@H](O)[C@@H](C)/C=C(\C)[C@H](OC(N)=O)[C@@H](OC)C=C/C=C(/C)C(=O)NC(=CC1=O)C2=O,107.5*,69.2*
CSc1nc(COc2ccc(C(C)(C)C)cc2)nc(N)c1C#N,.,-9.3
CC1(C)CC[C@]2(C(=O)O)CC[C@]3(C)C(=CCC4[C@@]5(C)CC[C@H](O[C@@H]6O[C@H](CO)[C@@H](O)[C@H](O)[C@H]6O)C(C)(C)C5CC[C@]43C)[C@@H]2C1 (stereo not given in full),89.1*,1.1
CCCn1c(SCCCc2ccccc2)nc2c1c(=O)[nH]c(=O)n2C,.,-2.1
COC(=O)c1ccc([C@H]2C(C#N)=C(N)C(C#N)(C#N)C3=CCC(C(C)(C)C)C[C@@H]32)cc1 (stereo not given in full),83.7*,-3.0

# Screening results as filed in PubChem BioAssay.
